# Data from PubChem BioAssay (EPA / NIEHS).
# “And” between values parts separate entries of the source, which are not always exact repeats. Equal values may be shown once. Inconclusive results are not listed. The source made the active and inactive calls. Rule for the calls, unless noted: active = hit-call score of the fitted dose curve at least 0.9, where 1 is the maximum; inactive = score below 0.9.
# How the values were obtained:
# [1] = CCTE_Shafer_MEA_dev_burst_rate: CCTE's Neural Network Formation Assay for Burst Rate, Shafer Lab (AID 2284042);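 for AC50: potency for loss of burst rate below DMSO control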
# Method in brief: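 Rat primary cortical cultures on PEI/laminin MEA; compound from plating, re-dosed at DIV 5, 9 media change. Single-electrode bursts/recording length, well mean of active electrodes; AUC over DIV 5–12 recordings; loss-of-signal vs DMSO.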
# [2] = CCTE_Shafer_MEA_dev_bursting_electrodes_number: CCTE's Neural Network Formation Assay for Number of Bursting Electrodes, Shafer Lab (AID 2284043; active = hit-call score of the fitted dose curve at least 0.9, where 1 is the maximum;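 for AC50: potency is for loss of bursting electrodes relative to DMSO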)
# Method in brief: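 Number of electrodes reaching ≥1 burst every 2 min was recorded at DIV 5, 7, 9 and 12 and collapsed as trapezoidal area under the curve. Cultures were rat cortical neurons on MEA plates, dosed continuously from plating with medium and treatment refreshed on DIV 5 and 9.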
# [3] = CCTE_Shafer_MEA_dev_per_burst_interspike_interval: CCTE's Neural Network Formation Assay for Burst Interspike Interval, Shafer Lab (AID 2284044);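 for AC50: potency for a decrease of within-burst interspike interval below DMSO level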
# Method in brief: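 Readout is the average time between spikes inside single-electrode bursts, taken as a well mean across bursting electrodes. Cortical neurons from rat developed networks on MEA plates under continuous 12-day exposure; recordings on days 5, 7, 9 and 12 were integrated by trapezoidal AUC.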
# [4] = CCTE_Shafer_MEA_dev_burst_duration_mean: CCTE's Neural Network Formation Assay for Mean Burst Duration, Shafer Lab (AID 2284045);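 for AC50: curve fitted for loss meaning shorter burst duration than DMSO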
# Method in brief: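 Mean single-electrode burst duration (first to last spike), averaged over bursting electrodes per well, then integrated as area-under-curve across recordings at days 5, 7, 9 and 12. Rat cortical cultures on MEAs, compound present from plating, refreshed at feeds.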
# [5] = CCTE_Shafer_MEA_dev_interburst_interval_mean: CCTE's Neural Network Formation Assay for Mean Interburst Interval, Shafer Lab (AID 2284046);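 note: well-mean interburst interval of bursting electrodes as AUC over four recording days; curve fitted for decrease in interburst interval relative to DMSO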
# Method in brief: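 Rat cortical neurons, 1.5 x 10^5 cells/well, 48-well MEA; compound from day 0 through DIV 12, media and treatment renewed DIV 5/9. Recordings DIV 5, 7, 9, 12; well-mean interburst interval → trapezoidal AUC, loss direction vs DMSO.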
# [6] = CCTE_Shafer_MEA_dev_network_spike_number: CCTE's Neural Network Formation Assay for Number of Network Spikes, Shafer Lab (AID 2284048);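 for AC50: fit as a loss of signal meaning fewer network spikes than DMSO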
# Method in brief: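 Number of network spikes (coordinated firing across electrodes) recorded on days 5, 7, 9 and 12 and summarised as area under the curve. Rat cortical cultures on MEA, continuous compound exposure with full medium/treatment exchange at DIV 5 and 9.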
# [7] = CCTE_Shafer_MEA_dev_network_spike_peak: CCTE's Neural Network Formation Assay for Mean Number of Electrodes in Network Spike, Shafer Lab (AID 2284049);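 for AC50: fitted for loss of signal meaning fewer electrodes in network spikes than DMSO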
# Method in brief: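 Rat cortical primary culture, 1.5 x 10^5 cells/well, 48-well MEA (16 electrodes/well). Dosing day 0 through DIV 12, full media/compound exchange DIV 5, 9. AxIS adaptive spike detection; AUC over days 5/7/9/12; loss-of-signal vs DMSO.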
# [8] = CCTE_Shafer_MEA_dev_spike_duration_mean: CCTE's Neural Network Formation Assay for Mean Spike Duration, Shafer Lab (AID 2284051);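 note: mean network spike duration pooled as area under curve over DIV 5 to 12 recordings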;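 for AC50: potency for a decrease in mean network spike duration versus DMSO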
# Method in brief: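 Rat cortical primary cultures, 48-well MEA (16 electrodes/well); compound from plating, renewed DIV 5, 9. Network spike duration (AxIS adaptive detector) recorded DIV 5/7/9/12, combined as trapezoidal AUC; loss direction vs DMSO.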
# [9] = CCTE_Shafer_MEA_dev_network_spike_duration_std: CCTE's Neural Network Formation Assay for Standard Deviation of Network Spike Duration, Shafer Lab (AID 2284052);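 note: hits are decreases in network spike duration SD versus DMSO vehicle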
# Method in brief: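 Rat cortical cultures, 1.5 x 10^5 cells/well, exposed continuously from plating to DIV 12 with media/compound renewal at DIV 5, 9. Spontaneous activity recorded DIV 5/7/9/12, AxIS adaptive spike detector; AUC across days; negative direction vs DMSO.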
# [10] = CCTE_Shafer_MEA_dev_per_network_spike_spike_number_mean: CCTE's Neural Network Formation Assay for Mean Number of Spikes in a Network Spike, Shafer Lab (AID 2284053);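 for AC50: fitted as decrease in spikes per network spike relative to DMSO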
# Method in brief: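 Rat cortical primary cultures on 48-well MEA; compound from day 0, re-dosed with full media change DIV 5, 9. Recorded DIV 5, 7, 9, 12; spikes in 0.05 s window at network-spike peak ÷ total network spikes; AUC; loss vs DMSO.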
# [11] = CCTE_Shafer_MEA_dev_per_network_spike_spike_percent: CCTE's Neural Network Formation Assay for Percent of Spikes in a Network Spike, Shafer Lab (AID 2284054)
# Method in brief: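 Metric: fraction of spikes falling in a 0.05 s window at network-spike peaks. Recordings were made on days 5, 7, 9 and 12 and collapsed by trapezoidal AUC. Cultures were rat cortical neurons on MEA plates, dosed continuously from plating, re-dosed at media changes.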
# [12] = CCTE_Shafer_MEA_dev_LDH: CCTE's Lactate Dehydrogenase Assay for Cytotoxicity in the Neural Network Formation Assay, Shafer Lab (AID 2284068; active = hit-call score of the fitted dose curve at least 0.9, where 1 is the maximum;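 note: exposure for twelve days from plating with re-dosing on DIV 5 and 9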)
# Method in brief: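 Rat cortical primary neurons, MEA culture; dosing day 0–12, full medium plus compound exchange DIV 5, 9. Read-out: LDH enzyme activity, spectrophotometric. DMSO = negative control/baseline; signal loss → cytotoxicity.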
# [13] = CCTE_Shafer_MEA_dev_mutual_information_norm: CCTE's Neural Network Formation Assay for Mutual Information Normalization, Shafer Lab (AID 2284091);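 for AC50: mutual information between electrodes summarised as area under curve across four recording days; potency is for a decrease in mutual information relative to DMSO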
# Method in brief: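 Shared information across electrodes, tracked on days 5, 7, 9 and 12 of network development and collapsed as trapezoidal area under the curve. Rat cortical cultures were treated continuously from plating, with treatment renewed at feeds on DIV 5 and 9; DMSO baseline, negative-direction fit.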
# [14] = CCTE_Shafer_MEA_dev_correlation_coefficient_mean: CCTE's Neural Network Formation Assay for Mean Correlation Coefficient, Shafer Lab (AID 2284093);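 for AC50: well mean pairwise spike train correlation integrated as AUC over recording days 5 to 12; potency fitted for loss of correlation relative to DMSO vehicle wells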
# Method in brief: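 Rat cortical cultures, 1.5 x 10^5 cells/well, dosed from day 0 for 12 days. Spontaneous spikes recorded DIV 5/7/9/12; electrode-pair correlation coefficients averaged, AUC taken. Fit in loss direction vs DMSO.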
# [15] = CCTE_Mundy_HCI_Cortical_Synap_Neur_Matur_NeuriteSpotCountPerNeuriteLength: CCTE's Synaptogenesis and Neurite Maturation Assay in rat cortical cells for Neurite Spot Count per Neurite Length, Mundy Lab (AID 2284210)
# Method in brief: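 Synaptophysin spots per unit neurite length, measured by automated imaging of MAP2/synaptophysin/Hoechst-stained neurons. Cultures from rat cortex received chemical at DIV 7 with media change through DIV 12; glial growth arrested by AraC at DIV 5; DMSO baseline.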
# [16] = CCTE_Mundy_HCI_Cortical_NOG_NeuriteLength: CCTE's Neurite Outgrowth Assay in rat cortical cells for Neurite Length, Mundy Lab (AID 2284213);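 for AC50: neurites imaged about 48 to 50 h after chemical exposure began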
# Method in brief: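 First, rat primary cortical cells were plated and, 2 h later, given test chemical as a 1/10 dilution. Finally, βIII-tubulin immunostaining enabled automated imaging of neurite length.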
# [17] = CCTE_Mundy_HCI_Cortical_Synap_Neur_Matur_NeuriteLength: CCTE's Synaptogenesis and Neurite Maturation Assay in rat cortical cells for Neurite Length, Mundy Lab (AID 2284214)
# Method in brief: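 Cultures of rat primary cortical cells received chemical at DIV 7 and were fixed at DIV 12, after glial arrest with AraC at DIV 5. Neurite length was measured by automated imaging of MAP2 immunofluorescence.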
# [18] = CCTE_Mundy_HCI_Cortical_Synap_Neur_Matur_NeuriteSpotCountPerNeuron: CCTE's Synaptogenesis and Neurite Maturation Assay in rat cortical cells for Neurite Spot Count per Neuron Count, Mundy Lab (AID 2284215)
# Method in brief: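 Read-out: neurite-associated synaptophysin puncta per neuron, imaged by high-content analysis after MAP2, synaptophysin and Hoechst staining. Rat primary cortical cultures, dosed DIV 7 through DIV 12; DMSO served as baseline.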
# [19] = CCTE_Mundy_HCI_Cortical_Synap_Neur_Matur_SynapseCount: CCTE's Synaptogenesis and Neurite Maturation Assay in rat cortical cells for Synapse Count, Mundy Lab (AID 2284218)
# Method in brief: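 Cells were plated, allowed 2 hr to attach, treated with AraC at DIV 5, then exposed to chemicals from DIV 7 until DIV 12. After fixation and MAP2/synaptophysin immunolabelling, synapses per neuron were quantified by automated imaging against DMSO.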
# [20] = CCTE_Mundy_HCI_Cortical_Synap_Neur_Matur_CellBodySpotCount: CCTE's Synaptogenesis and Neurite Maturation Assay in rat cortical cells for Cell Body Spot Count, Mundy Lab (AID 2284223)
# Method in brief: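 Read-out: cell body-associated synaptophysin puncta per neuron, imaged after MAP2, synaptophysin and Hoechst staining. Rat cortical cells, AraC DIV 5, chemical dosing DIV 7, fixation DIV 12. Activity fitted in positive direction relative to DMSO baseline.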
compound,measurement,setting,value
CN(C)C(=O)C(CCN1CCC(O)(c2ccc(Cl)cc2)CC1)(c1ccccc1)c1ccccc1,AC50,[1],41.8 nM (active) and 92.4 nM (active) and 335 nM (active)
same,AC50,[2],117 nM (active) and 63.8 nM (active) and 1.19 µM (active)
same,AC50,[3],92.1 nM (active) and 66.7 nM (active) and 493 nM (active)
same,AC50,[4],185 nM (active) and 33.1 nM (active) and 526 nM (active)
same,AC50,[5],581 nM (active) and 249 nM (active) and 2.56 µM (active)
same,AC50,[6],32.8 nM (active) and 102 nM (active) and 172 nM (active)
same,AC50,[7],612 nM (active) and 41.5 nM (active) and 1.81 µM (active)
same,AC50,[8],511 nM (active) and 18.7 nM (active) and 1.15 µM (active)
same,AC50,[9],262 nM (active) and 11.6 nM (active) and 736 nM (active)
same,AC50,[10],766 nM (active) and 44.5 nM (active) and 2.52 µM (active)
same,AC50,[11],2.31 µM (active) and 276 nM (active) and 2.68 µM (active)
same,AC50,[12],4.19 µM (active) and 2.7 µM (active) and 2.94 µM (active)
same,AC50,[13],112 nM (active) and 60.7 nM (active) and 621 nM (active)
same,AC50,[14],1.35 µM (active) and 766 nM (active) and 2.54 µM (active)
same,AC50,[15],14900 nM (active)
same,AC50,[16],6630 nM (active)
same,AC50,[17],3220 nM (active)
same,AC50,[18],3000 nM (active)
same,AC50,[19],3430 nM (active)
same,AC50,[20],16900 nM (active)
Cc1c(O)cccc1C(=O)N[C@@H](CSc1ccccc1)[C@H](O)CN1C[C@H]2CCCC[C@H]2C[C@H]1C(=O)NC(C)(C)C,AC50,[1],664 nM (active)
same,AC50,[2],819 nM (active)
same,AC50,[3],473 nM (active)
same,AC50,[4],311 nM (active)
same,AC50,[5],1.51 µM (active)
same,AC50,[6],1.56 µM (active)
same,AC50,[7],1.26 µM (active)
same,AC50,[8],559 nM (active)
same,AC50,[9],1.27 µM (active)
same,AC50,[10],1.19 µM (active)
same,AC50,[11],6.35 µM (active)
same,AC50,[12],7.06 µM (active)
same,AC50,[13],772 nM (active)
same,AC50,[14],1.78 µM (active)
same,AC50,[15],6390 nM (active)
same,AC50,[16],28900 nM (active)
same,AC50,[17],4560 nM (active)
same,AC50,[18],2490 nM (active)
same,AC50,[19],3110 nM (active)
same,AC50,[20],6410 nM (active)
CC1(C)S[C@@H]2[C@H](NC(=O)[C@H](N)c3ccc(O)cc3)C(=O)N2[C@H]1C(=O)O,outcome,[1],inactive
same,outcome,[2],inactive
same,outcome,[3],inactive
same,outcome,[4],inactive
same,outcome,[5],inactive
same,outcome,[6],inactive
same,outcome,[7],inactive
same,outcome,[8],inactive
same,outcome,[9],inactive
same,outcome,[10],inactive
same,outcome,[11],inactive
same,outcome,[12],inactive
same,outcome,[13],inactive
same,outcome,[14],inactive
same,outcome,[15],inactive
same,outcome,[16],inactive
same,outcome,[17],inactive
same,outcome,[18],inactive
same,outcome,[19],inactive
same,outcome,[20],inactive
